This is an account of results in PubChem BioAssay (NCI).

About 83,000 compounds went through this panel and 20% of them were active in at least one assay; those are over-represented in the sample as a whole.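 Values shown are percent growth following 48 h exposure of cells in 96-well plates to a single concentration of compound; below 10 was considered active.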 A number with no mark means an inactive call. Activity calls are given as the source filed them.

The test has as its system KM12 colon. The experiment in a line: NCI-60 one-dose screen, 48 h (100 = growth as untreated, 0 = no growth, -100 = all killed). The following applies: 10 µM unless noted.
For the compound `CC1(C)c2[nH]c3ccccc3c2C[C@]2(C)[C@H]3C(=O)C=C4[C@@H]5C[C@@](C)(C(N)=O)CC[C@]5(C)CC[C@@]4(C)[C@]3(C)CC[C@@H]12`, the growth is 67.5%.
For the compound `C[C@H]1[C@H](C)CC[C@]2(C(=O)NCC#CCN3CCN(C)CC3)CC[C@]3(C)C(=CC[C@@H]4[C@@]5(C)Cc6c([nH]c7ccccc67)C(C)(C)[C@@H]5CC[C@]43C)[C@H]12`, the growth is 75.2%.
As for `CC(=O)O[C@@H]1C2CCC3C(CC[C@@]4(C)C3CC[C@@H]4C(C)N(C)C)[C@@]2(C)CC[C@@H]1NC(=O)C=C(C)C` (stereo partly drawn), the growth was 9.21% (active).
As for `CCN1C(=O)N(CC)C2Nn3c(s/c(=C\c4ccc(OC)cc4)c3=O)=NC21` (stereo not drawn), the growth was 37.8%.
Consider `CN1CCC(=C(c2ccccc2)c2ccccc2)C(c2ccccc2)C1` (stereo not drawn), for which the growth is 97.3%.
In the case of `O=C(Cc1ccccc1)NNc1nc(Cl)nc(N2CCN(C(c3ccccc3)c3ccccc3)CC2)n1` it was 97.5%; in that of `N#CC(C#N)=Cc1cc2ccccc2nc1Oc1ccc(C(F)(F)F)cc1`, 88.5%; in that of `COc1cc(/C=C\c2cc(OC)c(OC)c(OC)c2)cc(N)c1OC`, 54.9%.
With `COc1cccc(-c2nc3occn3c2-c2ccnc(NCCCNS(=O)(=O)c3ccc(C(F)(F)F)cc3)n2)c1`, the growth is 91.5%.
Regarding `O=C(O)c1ccc2c(c1)C(=O)N(Cc1ccccc1)C2=O`, the growth is 104%.
Regarding `C=C(C)[C@@H]1CC[C@]2(C(=O)N3CCN(C)CC3)CC[C@]3(C)[C@H](CC[C@@H]4[C@@]5(C)CC[C@H](O)C(C)(C)[C@@H]5CC[C@]43C)[C@@H]12`, the growth is -80.7% (active).
With `Cn1cc(-c2nc(-c3c[nH]c4c(Cl)nccc34)cs2)c2cc(Br)ccc21`, the growth is 86.2%.
In the case of `O=S(=O)(NCCCNc1nccc(-c2c(-c3cccc(F)c3)nc3sccn23)n1)c1cccc(F)c1`, the growth is 30%.
Turning to `Cn1c(N2NC(=O)C(N=Nc3ccc(S(N)(=O)=O)cc3)C2=O)nc(-c2ccco2)c(C#N)c1=O` (stereo not drawn), the growth is 85.5%.
`NC(=S)N1N=C(c2ccccc2)CC1c1cn(-c2ccccc2)nc1-c1ccc(OCc2ccccc2)cc1` (stereo not drawn): the growth is 99.5%.
Consider `CCCCOc1ccc(/C(C)=N/Nc2cc(C)nc3ccc(Br)cc23)cc1`, for which the growth was 62.9%.
On to `CN(C)CC(O)c1ccc(/C=C/c2ccc(Cl)cc2)cc1` (stereo not drawn), for which the growth is -91.5% (active).
In the case of `CC(=O)Nc1cccc(-c2ccc3c(c2)NC(=O)/C3=C\c2ccc[nH]2)c1`, the growth was 14.5%.
For `O=C(Nc1ncc(Cc2cc(Cl)ccc2Cl)s1)c1cccs1`, the growth is 31.2%.
For the compound `N#C/C(=C\c1ccc([N+](=O)[O-])s1)c1nc2cc(Cl)ccc2s1`, the growth was 81.4%.
`CCN(Cc1ccccc1)c1ccc(C=O)cc1`: the growth is 106%.
In the case of `CCN1CCN(CCNc2nccc(-c3c(-c4cccc(OC)c4)nc4occn34)n2)S1(=O)=O`, the growth is 100%.
For the compound `CNC(=O)c1cc(Cn2nc(C)c(NC(=O)Nc3ccc(Cl)c(C(F)(F)F)c3)c2C)ccn1`, the growth was 106%.
With `CC1(C)CC(=O)C2=C(C1)N(c1ccc(F)cc1F)C(N)=C(C#N)C2c1cc(Br)ccc1F` (stereo not drawn), the growth was 88.7%.
As to `CCC(CC)NCC(C)(C)O`, the growth is 104%.
In the case of `COCCCN1CC(O)=C(c2nc(-c3ccc(C)cc3)cs2)C1=N` it was 120%.
Turning to `CC(=O)N1c2ccccc2NC2=C(C(=O)NC2(C)C)C1c1ccco1` (stereo not drawn), the growth is 51.2%.
With `Cc1c(C(=O)NCCC(=O)NO)sc2ncnc(Nc3ccc(F)c(Cl)c3)c12`, the growth is 104%.
In the case of `COc1ccc(C(=O)c2cc(C)c(OC)c(C)c2)c(OC)c1OC(=O)C(Cl)Cl` it was 8.08% (active).
As to `COc1ccc(-c2[nH][nH]c(=O)c2-c2nc3ccccc3s2)cc1`, the growth is 101%.
As for `CN(C)c1ccc(Nc2c3ccccc3nc3cc(NC(=O)CCN4CCCC4)ccc23)cc1`, the growth is -34.8% (active).
In the case of `CCOC(=O)c1ccc2c(c1)ncn2-c1ccc(NC(=O)Nc2cccc(C)c2)cc1` it was 27.7%.
On to `C/C=C(\C)C(=O)NC1=CC[C@@]2(C)C(=CCC3C2CC[C@@]2(C)C3CC[C@@H]2C(C)N(C)C)C1=O` (stereo partly drawn), for which the growth is 19.6%.
As for `COc1ccc(NC(N)=NCCCOc2ccc(F)cc2)cc1`, the growth was 84.4%.
In the case of `Cc1cc2nc3c4cc(C=O)ccc4n(CCN(C)C)c3nc2cc1C` it was 26.3%; in that of `CC(=O)N1N=C(c2ccc(-n3ccc(C(F)(F)F)n3)c(F)c2)CC1c1ccc[nH]1` (stereo not drawn), 101%; in that of `Brc1ccc(Nc2csc(-c3ccccn3)n2)cc1`, 72.7%.
In the case of `Cc1ccc(C(=O)/C(=C\c2ccc([N+](=O)[O-])cc2)S(=O)Cc2ccc(F)cc2)cc1` (stereo not drawn), the growth is 19.4%.
